# Measurements as given in PubChem BioAssay (NCATS).
# Results filed as inconclusive are left out. Entries that show only a call come without a potency. Unmarked numbers belong to inactive results. Activity calls are given as the source filed them. The call rests on the fitted dose curve; in most records, active means well fitted curve in the direction sought with a large enough effect; inconclusive means small, poorly fitted or top-dose-only effect, or another doubt; inactive means no such curve, though single readings can be large; an effect the other way counts as inactive or inconclusive.
# Assays:
# [1] = target: Cellular tumor antigen p53 (Homo sapiens) (UniProt P04637); experiment: Primary qHTS for small molecule compounds that upregulate eGFP-tagged delta133p53alpha (in N-terminal) cells. (AID 2060322); settings: NCI-H358 eGFP-delta133p53alpha fluorescence, 24 h; activation: active compounds read high; further: nearly all actives have a fitted effect of over 75% in size; further: potency means the concentration at half of the fitted maximal effect; on activation: series mostly up to about 56 µM
# Summary of the method: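 NCI-H358 cells pre-induced 24 h with 10 ng/ml doxycycline to express N-terminal eGFP-delta133p53alpha, then dosed 24 h at 37C without doxycycline; fixed, Hoechst-stained, GFP intensity by laser scanning cytometry, normalized to DMSO (0%) and 57.5 uM 5-azacytidine (100%).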
# [2] = target: Aldehyde dehydrogenase, mitochondrial (Homo sapiens) (UniProt P05091); experiment: qHTS for Inhibitors of the Aldehyde Dehydrogenase Family (ALDH2) Primary screen (AID 2061308); further: nearly all actives have a fitted effect of over 55% in size
# [3] = target: Retinaldehyde dehydrogenase 3 (Homo sapiens) (UniProt P47895); experiment: qHTS for Inhibitors of the Aldehyde Dehydrogenase Family (ALDH1A3) Primary screen (AID 2061315)
# Chain of Cellular tumor antigen p53 (Homo sapiens) (P04637 whole entry, looked up): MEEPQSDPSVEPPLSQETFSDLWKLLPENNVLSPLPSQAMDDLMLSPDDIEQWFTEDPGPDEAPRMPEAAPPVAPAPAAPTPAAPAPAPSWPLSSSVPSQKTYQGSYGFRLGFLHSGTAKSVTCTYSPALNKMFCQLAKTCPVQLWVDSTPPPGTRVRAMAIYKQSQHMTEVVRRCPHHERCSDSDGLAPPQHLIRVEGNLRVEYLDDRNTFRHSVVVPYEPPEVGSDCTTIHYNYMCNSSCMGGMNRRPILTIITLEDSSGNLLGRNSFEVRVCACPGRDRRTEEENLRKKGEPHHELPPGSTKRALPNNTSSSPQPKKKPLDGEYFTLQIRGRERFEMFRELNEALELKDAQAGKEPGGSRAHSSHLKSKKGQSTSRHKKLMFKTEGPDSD
Compound,activation [1] [%],Potency [2],Potency [3],"activity change, negative = inhibition [2]","activity change, negative = inhibition [3]",Potency [1]
C=C1CCC2C(C)(C)CCC[C@]2(C)[C@H]1CC/C(C)=C/C(=O)O (stereo not given in full),-3.82,inactive,inactive,,,
C/C=C(\C)C(=O)OC[C@H]1O[C@@H](O[C@H]2[C@@H](O[C@H]3O[C@H](COC(=O)/C(C)=C/C)[C@@H](O)[C@H](O)[C@H]3O[C@@H]3O[C@H](COC(=O)/C(C)=C/C)[C@@H](O)[C@H](OC(=O)/C(C)=C/C)[C@H]3O)O[C@H](COC(=O)/C(C)=C/C)[C@@H](O)[C@@H]2O)[C@H](O)[C@@H](O)[C@@H]1O,-15.3,inactive,inactive,,,
C/C=C(\C)C(=O)OC1CC2C(CC=C3CC(OC4CC(OC)C(OC5CC(OC)C(OC6CC(OC)C(OC7CC(OC)C(OC8CC(OC)C(OC9OC(CO)C(O)C(O)C9O)C(C)O8)C(C)O7)C(C)O6)C(C)O5)C(C)O4)CCC32C)C2(O)CCC(C(C)=O)C12C (stereo not given),-13,,,14.2% [at 11.2 µM],17.2% [at 11.2 µM],
CC(C)CNC(=O)/C=C/CCCCc1ccc2c(c1)OCO2,10.7,inactive,inactive,,,
C=CC(=O)Nc1cc(-n2c(=O)ccc3cnc4ccc(-c5ccc(NS(C)(=O)=O)cc5)cc4c32)ccc1C,,inactive,inactive,,,10.7 µM (active)
Cc1sc2c(c1C)C(c1ccc(Cl)cc1)=N[C@H](CC(=O)NCCCCNC(=O)COc1cccc3c1C(=O)N([C@H]1CCC(=O)NC1=O)C3=O)c1nnc(C)n1-2,,inactive,inactive,,,1.69 µM (active)
CCOC(=O)c1ccc(OCCC2CCN(c3ccc(C)nn3)CC2)cc1,-17.9,inactive,inactive,,,
C=C(CO[C@@H]1O[C@H](CO[C@@H]2OC[C@](O)(CO)[C@H]2O)[C@@H](O)[C@H](O)[C@H]1O)C1Cc2cc(C(C)=O)ccc2O1 (stereo not given in full),-12.2,inactive,inactive,,,
C/C=C(/C)C(=O)OC1CC(C)(C)CC2C3=CCC4C5(C)CCC(O[C@@H]6O[C@H](C(=O)O)[C@@H](O)[C@H](O)[C@H]6O[C@@H]6O[C@H](CO)[C@H](O)[C@H](O[C@@H]7OC[C@H](O)[C@H](O)[C@H]7O[C@@H]7O[C@H](CO)[C@@H](O)[C@H](O)[C@H]7O)[C@H]6O)C(C)(C)C5CCC4(C)C3(C)C(O)C(O)C12CO (stereo not given in full),0.893,,,-0.94% [at 11.2 µM],-6.72% [at 11.2 µM],
O=C1N(CC2CCCCN2)CCN1c1ccccc1 (stereo not given),5.73,inactive,inactive,,,
COc1cc(O)cc(C)c1C(=O)OC1C(CO)OC(OC2C(O)C(O)C(O)C(O)C2O)C(O)C1O (stereo not given),-29,inactive,inactive,,,
C=C1C(OC(C)=O)CCC2(C)CC3(O)OC(=O)C(C)=C3CC12 (stereo not given),-3.57,inactive,inactive,,,
O=C(CCc1ccccc1)c1c(O)c([C@@H]2O[C@H](CO)[C@@H](O)[C@H](O)[C@H]2O)c(O)c([C@@H]2O[C@H](CO)[C@@H](O)[C@H](O)[C@H]2O)c1O,-1.53,inactive,inactive,,,
C/C1=C\[C@H]2OC(=O)[C@@H](C)[C@@H]2CC/C(C(=O)O)=C/CC1,-5.34,inactive,inactive,,,
C[C@@H]1C(=O)O[C@H](C)[C@H]1CC(=O)[C@](C)(O)[C@H]1CC[C@@]2(O)C3=CC(=O)[C@@H]4C[C@@H](O)[C@@H](O)C[C@]4(C)C3CC[C@]12C (stereo not given in full),-6.11,inactive,inactive,,,
NC[C@@H]1O[C@@H](O[C@@H]2[C@@H](O[C@@H]3O[C@H](CO)[C@@H](O)[C@H]3O)[C@H](O)[C@@H](N)C[C@H]2N)[C@@H](N)[C@H](O)[C@H]1O,-0.893,,,-0.412% [at 11.2 µM],-9.15% [at 11.2 µM],
COc1ccc(C#Cc2ccc(C(=O)N3CCC[C@@H](O)C3)c(F)c2)cc1,-8.04,inactive,inactive,,,
C=C1CCC[C@]2(C)CC/C(=C(/CO)C(=O)OC)C[C@@H]12,18.8,inactive,inactive,,,
N#Cc1ccc2ncnc(NCCc3ccccc3)c2c1,-3.57,inactive,inactive,,,
COc1nc2sc(C(=O)NC3CC3)c(N)c2c(C)c1Cl,-6.33,inactive,inactive,,,
